Reference: the supplement of paper PMC5940239

What was measured:
[1] = tested on: Madurella mycetomatis MM55; conditions: 7 days
[2] = tested on: Madurella mycetomatis MM55; assay: IC90; higher = less potent; conditions: 7 days
[3] = tested on: Madurella mycetomatis MM55; assay: percent growth relative to solvent control; higher = less inhibition, active = 20 or less; conditions: 100 µM; 7 days

SMILES	IC50 [1] [µM]	IC90 [2] [µM]	percent growth [3]
c1ccc(-c2[nH]c3ccccc3c2C(c2ccccn2)N2CCCC2)cc1 (stereo not drawn)	34.8	94.6	5.96% (active)
Cc1ccc(S(=O)(=O)N2CCN(C(=O)c3cc(-c4ccccc4)[nH]n3)CC2)cc1	–	–	146% (inactive)
CCOc1ccc(-c2nc(CNCCc3ccc(F)cc3)cs2)cc1	10.4	19.6	3.57% (active)
CCc1c(C)nc(-n2nc(C)cc2NC(=O)c2ccccc2SC)[nH]c1=O	6.75	15.1	2.44% (active)
O=C(Nc1ccc(N2CCNCC2)cc1)c1ccn2ncc(-c3cccc(Cl)c3)c2n1	2.95	4.9	8.12% (active)
C[C@H](C(N)=O)N1CCCC[C@H]1c1ccc(OCc2cccc(F)c2)cc1	64.2	94.4	2.85% (active)
CCCCc1ccc(C(=O)Nc2nccc3ccccc23)nc1	54.6	86	-1.16% (active)
CCN(CC)CCCCCCNc1cc(OC)cc2c(C)ccnc12	9.8	17.8	-1.36% (active)
OCc1ccc(-c2cncc(Nc3cccc(Cl)c3)c2)cc1	63.6	98.2	7.76% (active)
CC(C)n1nc(-c2cc3c(Cl)cccc3[nH]2)c2c(N)ncnc21	52.5	89	-3.21% (active)
CCn1ncc2c(NC3CCOCC3)c(CNC(=O)c3ccnn3C)c(C)nc21	–	–	142% (inactive)
O=C(c1cc2ccccc2o1)N1CCN(Cc2ccc3c(c2)OCO3)CC1	45.1	87.5	3.51% (active)
Brc1c(-c2ccc3c(c2)OCO3)nc2ncccn12	–	–	85.6% (inactive)
Cn1c(=O)c2c(S(C)(=O)=O)snc2n(C)c1=O	60	91.5	-0.615% (active)
CNc1cc(C)nc(C2CN(C(=O)c3n[nH]c4ccccc34)CCO2)c1 (stereo not drawn)	–	–	103% (inactive)
N=C(N)c1ccc(OCCCCCOc2ccc(C(=N)N)cc2)cc1	–	–	48.7% (inactive)
O=C(Nc1ccc(N2CCNCC2)nc1)c1oc(-c2ccccc2)nc1C(F)(F)F	37.9	85.3	-3.61% (active)

SMILES	IC50 [1] [µM]	IC90 [2] [µM]	percent growth [3]
NS(=O)(=O)c1cncc(-c2ccc3nccc(-c4cn[nH]c4)c3n2)c1	–	–	143% (inactive)
O=C(Nc1nc(-c2ccccn2)cs1)c1cncn1-c1ccccc1	10.8	40.8	1.78% (active)
Cc1ccc(-c2nc(CN(Cc3ccccn3)C(C)C)cs2)o1	53.9	90	0.31% (active)
Cc1nc(-c2ccccn2)nc(N2CCC(Cc3ccccc3)C2)c1Cl (stereo not drawn)	5.1	13.7	6.94% (active)
Nc1ncnc2[nH]nc(Cc3cccc4ccccc34)c12	–	–	118% (inactive)
CC(C)c1ncc(-c2ccncc2)c([C@H]2CC[C@H](CNC(=O)c3cccnc3)CC2)n1	–	–	114% (inactive)
O=C(c1ccc(NCCO)cc1)C1C[C@H]1c1ccc(Cl)cc1 (stereo partly drawn)	12.2	38	4.06% (active)
Cc1cc(C(=O)Nc2ccc(-c3ccccc3)cc2)no1	–	–	199% (inactive)
Cc1ccc(NC(=O)c2nc[nH]c2C(=O)Nc2nc3ccccc3[nH]2)c(C)c1	–	–	147% (inactive)
CC(C)C(C(=O)Nc1ccc(S(=O)(=O)N(C)C)cc1)c1ccc(Cl)cc1 (stereo not drawn)	–	–	121% (inactive)
COc1ccccc1CNC(=O)c1cc(C2CC2)nc2c1cnn2C(C)C	51.9	88.8	-2.92% (active)
COc1ccc(C(=N)N)cc1-c1cn(-c2ccc(C(=N)N)cc2)nn1	56.6	89.2	-3.41% (active)
O=C(NC1CCCCC1)N1CCN(Cc2ccc3c(c2)OCO3)CC1	–	–	74.6% (inactive)
Cc1ccc(NC(=O)CC2COc3ccccc3O2)cc1Cl (stereo not drawn)	51.9	91.3	1.24% (active)
CN(C)c1cc(NC(=O)Nc2ccccc2)c2ccccc2n1	14.2	59.1	8.07% (active)
COc1ccc(Cn2cnc3c(-c4ccco4)nc(Cl)nc32)cc1	–	–	82.7% (inactive)
